Experimental data as given in publication PMC8384837, “Expanding the binding specificity for RNA recognition by a PUF domain”.

Target: PUM1 PUF domain R5-GIR (Homo sapiens, UniProt Q14671 828-1176, C1007G;R1008I;Q1011R)
Assay: yeast three-hybrid, YBZ-1, SC-Leu-His + 0.5 mM 3-AT, 4 days
Conditions: tags: N-Gal4 AD-HA kept; label: inside an RPR1-promoter hybrid RNA with tandem MS2 sites; ssRNA
Summary of the method: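 Sequencing with Illumina followed PCR amplification of the repeat regions from transformants grown four days on SC-Leu (input) or SC-Leu-His + 0.5 mM 3-AT (selection). The transformants were strain YBZ-1 with a LexA–MS2 coat fusion and a HIS3 reporter, carrying Pumilio-1 PUF domain libraries and matching RNA elements. The interaction score is the log change in variant frequency from input to selection, computed in log2 with a pseudocount of 1 for absent variants.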

| Sequence | binding signal |
| --- | --- |
| GGCUAGAACUAGUGGAUCCCCCGGCGCCCGGCGGCUCGAGCCCGGGUAAGUGUAAAUAGUCUGCAUGCCGCCGGGCGCCAUGCCUGCAGGUCGACUCUAGAAAACAUG | 2.43 log2 enrichment (interaction score) |
| GGCUAGAACUAGUGGAUCCCCCGGCGCCCGGCGGCUCGAGCCCGGGUAAGUGUCAAUAGUCUGCAUGCCGCCGGGCGCCAUGCCUGCAGGUCGACUCUAGAAAACAUG | 4.37 log2 enrichment (interaction score) |
| GGCUAGAACUAGUGGAUCCCCCGGCGCCCGGCGGCUCGAGCCCGGGUAAGUGUUAAUAGUCUGCAUGCCGCCGGGCGCCAUGCCUGCAGGUCGACUCUAGAAAACAUG | 1.6 log2 enrichment (interaction score) |
